Our source for the growth inhibition values is PubChem BioAssay (NCI).

About 79,000 compounds went through this panel and 15% of them were active in at least one assay; those are over-represented in the sample as a whole. Values without a mark were called inactive. Calls of active or inactive are those of the source. No stated cut-off is given here; in the data, active means growth inhibition above about 70%; inactive means the rest.

A short description of experiment [1]: NCI Yeast Anticancer Drug Screen. Data for the rad50 strain (AID 155).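 Further: 0% = growth of vehicle-only cultures of the same strain.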 The note with it: S. cerevisiae rad50 strain growth inhibition; at 50.0 µM; active compounds read high. The procedure, abridged: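 DNA repair mutant yeast, compound exposure, growth read-out; inhibition is taken relative to vehicle.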
Experiment [2] is described as follows: NCI Yeast Anticancer Drug Screen. Data for the mec2-1 strain (AID 157). Particulars: S. cerevisiae mec2-1 strain, at 50.0 µM, active compounds read high. The method, boiled down:
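mec2-1 yeast strain, carrying an alteration in DNA damage repair or cell cycle control, was exposed to compounds; growth inhibition was measured relative to vehicle-treated controls.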

Experiment [3] in a line: NCI Yeast Anticancer Drug Screen. Data for the sgs1 mgt1 strain (AID 161).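 Further: 0% = growth of cultures given vehicle only.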 The note with it: S. cerevisiae sgs1 mgt1 strain, at 50.0 µM, active compounds read high. The method, boiled down:
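Percent growth inhibition was derived by comparing compound-exposed mutant yeast with vehicle-exposed cultures. The strain carries alterations in DNA damage repair.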

Experiment [4] can be described thus: NCI Yeast Anticancer Drug Screen. Data for the cln2 rad14 strain (AID 165).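 Further: 0% = growth equal to vehicle treated cultures.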 Particulars: S. cerevisiae cln2 rad14 strain, at 50.0 µM, active compounds read high. The procedure, abridged: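 Yeast carrying cln2 and rad14 alterations (cell cycle control and DNA damage repair) were exposed to compounds. Growth inhibition was measured against vehicle-treated controls.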

The nature of experiment [5]: NCI Yeast Anticancer Drug Screen. Data for the bub3 strain (AID 167). Particulars: S. cerevisiae bub3 mutant strain, at 50.0 µM, active compounds read high. The procedure, abridged: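 In this screen, a yeast mutant lacking normal mitotic checkpoint function is challenged with compound. Relative growth versus vehicle gives the inhibition value.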
Experiment [6] can be described thus: NCI Yeast Anticancer Drug Screen. Data for the mlh1 rad18 strain (AID 175). Particulars: S. cerevisiae mlh1 rad18 strain growth inhibition; at 50.0 µM; active compounds read high. The procedure, abridged: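 Growth inhibition of the yeast strain was measured after compound exposure and expressed relative to vehicle-treated controls. The strain carries defined defects in DNA damage repair.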

In the case of `C[N+]([O-])(Cc1ccccc1)c1ccccc1` (stereo unspecified), the growth inhibition is -3.6% in experiment [1]; -16.3% in experiment [2]; -15.2% in experiment [3]; -20.9% in experiment [4]; -26.8% in experiment [5]; 1.75% in experiment [6].

For `CC(C)C(=O)OC1c2cc(OCCN(C)C)ccc2CC1C` (stereo unspecified), the growth inhibition is -11% in experiment [1]; -6.75% in experiment [2]; -8.3% in experiment [3]; -27.9% in experiment [4]; -5.95% in experiment [5]; -33.9% in experiment [6].

For `CCCCOCCOCCOC(=O)c1ccc(C)cc1`, the growth inhibition was 3.9% in experiment [1]; -11% in experiment [2]; -13.8% in experiment [3]; -49.9% in experiment [4]; 46% in experiment [5]; 11% in experiment [6].

In the case of `CCCCOC(=O)C1CCCCC1C(=O)OCCCC` (stereo unspecified), the growth inhibition is -3.7% in experiment [1]; 14.8% in experiment [2]; -0.45% in experiment [3]; 63.1% in experiment [4]; 12.2% in experiment [5]; -21.4% in experiment [6].

`CC(C)N1CCC(OC(=O)Nc2ccccc2)C1` (stereo unspecified): the growth inhibition is 3.85% in experiment [1]; 5.6% in experiment [2]; -7.75% in experiment [3]; -27.1% in experiment [4]; -14.5% in experiment [5]; 8.35% in experiment [6].

As to `O=C1/C(=C/c2ccccc2)CC/C1=C\c1ccccc1`, the growth inhibition in experiment [1] is 5.35%; in experiment [2], 17.6%; in experiment [3] it was 31.8%; in experiment [4], 20.2%; in experiment [5], 19.8%; in experiment [6] it was 3.85%.

Turning to `CCCCCCCC[N+]1([O-])CC[N+](C)([O-])CC1` (stereo unspecified), the growth inhibition in experiment [1] was 3.9%; in experiment [2] it was 4.1%; in experiment [3], -2.25%; in experiment [4], -21.5%; in experiment [5], -8.3%; in experiment [6], 2.55%.

On to `O=C(NNC(=O)c1cccc(F)c1)c1ccccc1`, for which the growth inhibition in experiment [1] is -25.8%; in experiment [2], -4.25%; in experiment [3], -22.9%; in experiment [4], -6.05%; in experiment [5], -12.8%; in experiment [6], 5.2%.

On to `COCc1cc(=O)c(OC)cn1CCO`, for which the growth inhibition in experiment [1] is -40.5%; in experiment [2], -17.9%; in experiment [3], -25.9%; in experiment [4], -63.1%; in experiment [5] it was 0%; in experiment [6] it was -5.2%.

`O=C1NN=C(C(O)c2ccccc2)C1(O)c1ccccc1` (stereo unspecified): the growth inhibition was 8.3% in experiment [1]; -6.25% in experiment [2]; -0.65% in experiment [3]; 0.2% in experiment [4]; 2.5% in experiment [5]; 17.8% in experiment [6].

For `CC/C(=N/NC(=O)c1ccccc1)c1ccccc1`, the growth inhibition in experiment [1] was -18.9%; in experiment [2], 9.5%; in experiment [3], 8.7%; in experiment [4] it was -19.4%; in experiment [5], 8.5%; in experiment [6], -17.7%.

Regarding `COc1ccc(C2C/C(=N/O)c3ccccc3O2)cc1` (stereo unspecified), the growth inhibition in experiment [1] was 16.6%; in experiment [2], -7.85%; in experiment [3], 5.85%; in experiment [4] it was -93.6%; in experiment [5], -7.75%; in experiment [6], 10.1%.

Regarding `O=C(NCCCBr)Nc1cccc2c1CCCC2`, the growth inhibition was -7.45% in experiment [1]; 5.9% in experiment [2]; 2.5% in experiment [3]; -31.5% in experiment [4]; -20.9% in experiment [5]; -21.1% in experiment [6].

On to `CC1C(c2ccccc2O)c2cc3c(cc2OC1N1CCOCC1)OCO3` (stereo unspecified), for which the growth inhibition in experiment [1] is -24.9%; in experiment [2] it was -13.6%; in experiment [3], 7.45%; in experiment [4] it was -5.75%; in experiment [5], -18.2%; in experiment [6], -29.1%.

In the case of `Cc1cccc(F)c1C`, the growth inhibition in experiment [1] is 24.9%; in experiment [2] it was -14.5%; in experiment [3], 4.9%; in experiment [4], 6.1%; in experiment [5], 3.2%; in experiment [6], 7.25%.

With `Cc1ccc2c(c1)C(=Nc1ccc(Cl)cc1)C(=O)N2`, the growth inhibition in experiment [1] is -1.6%; in experiment [2], 1.7%; in experiment [3] it was 1.75%; in experiment [4], -0.55%; in experiment [5], 18.9%; in experiment [6], 13.1%.

With `COc1ccc(CC(=O)c2c(O)c3c(c(CC=C(C)C)c2OC)OC(C)(C)C=C3)cc1`, the growth inhibition in experiment [1] is 22.4%; in experiment [2], -26.3%; in experiment [3], -14.8%; in experiment [4], 4.15%; in experiment [5], -2.75%; in experiment [6], 14.2%.

For the compound `O=[N+]([O-])c1ccc(S(=O)c2ccc(Cl)cc2)c2c1no[n+]2[O-]` (stereo unspecified), the growth inhibition in experiment [1] was 98.5% (active); in experiment [2], 99.4% (active); in experiment [3], 98.7% (active); in experiment [4], 32%; in experiment [5] it was 76.1% (active); in experiment [6], 99.2% (active).

In the case of `Fc1ccc(CSc2cnnc(SCc3ccc(F)cc3)c2SCc2ccc(F)cc2)cc1`, the growth inhibition was -23.2% in experiment [1]; 2.75% in experiment [2]; -20.2% in experiment [3]; -21.9% in experiment [4]; -13.9% in experiment [5]; -34.7% in experiment [6].

On to `N#C/C(=C1\OC(N)=C(c2ccc(Cl)cc2)C1=O)c1ccc(Cl)cc1`, for which the growth inhibition in experiment [1] was 2.9%; in experiment [2], -8.45%; in experiment [3], 6.8%; in experiment [4] it was 18.4%; in experiment [5], 2.15%; in experiment [6], 9.2%.

Take `Nc1ccc2c(c1)C(=O)c1cc(C(=O)O)ccc1-2`: the growth inhibition in experiment [1] was 21.2%; in experiment [2] it was -2.55%; in experiment [3], 9.75%; in experiment [4] it was 15.9%; in experiment [5] it was 12.8%; in experiment [6], -10.1%.
